Assay outcomes from PubChem BioAssay.
This is a sample that favours compounds with a hit; in the whole collection about 3.2% have one here.
Tau fluor cs: counter-screen for tau fibril formation inhibitors | tau K18 P301L Alexa594 fluorescence, heparin fibrillization | Potency, µM (highest dose often 57.7 µM), for inactives: at the top dose activity change, negative = decrease | actives 0.93% (n = 280,000); further: potency means the concentration at half of the fitted maximal effect; on the % scale 0 is the no-effect control and ±100 the full control effect; nearly all actives have a fitted effect of over 55% in size
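Human tau K18 P301L (15 uM unlabeled, 0.24 uM Alexa 594-labeled) in 100 mM sodium acetate pH 7 with 20 uM heparin, 6 hr at 37 C. ThT 30 uM added, 1 hr ambient; Alexa 594 FP and total fluorescence read at 555/632 nm.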
Lamin A splicing: LMNA splicing modulation; HeLa LMNA splicing GFP/RFP minigene ratio, 48 h; Potency, µM (doses to about 46.1 µM), inactives show top-dose ratio change, negative = inhibition, most hits filed as inhibitors; actives 0.01% (n = 200,000); AID 1487; active means well fitted inhibition curve with a large enough effect in the signal ratio, with a control signal flat, not every such curve was filed as active; inconclusive means small, poorly fitted or top-dose-only effect, or effect the other way, or a change in a side signal; the % refers to the signal ratio; further: potency means the concentration at half of the fitted maximal effect; on the % scale 0 is the no-effect control and ±100 the full control effect
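Read-out is the ratio of GFP to DsRed2 object intensity, acquired by 488 nm laser-scanning cytometry on HeLa lamin A-EGFP minigene reporter cells. Compound incubation 48 hrs at 37 °C in Opti-MEM with 2% FBS; DMSO 0.5% final.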
CBFb RUNX1 block: blocks binding between human CBF-beta and RUNX1 | AlphaScreen CBFb-His/RUNX1-biotin binding, biochemical | Potency, µM (top dose mostly 59.8 µM), for the others: at the highest dose activity, negative = inhibition, hits mostly inhibitors | 230,000 tested, under 10 active | AID 1477; further: % of control where 0% means no effect
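Compounds were screened at multiple concentrations against a preformed CBF-beta(His)/RUNX1(biotin) complex (30 nM of each) for 15 min at room temperature, followed by 90 min with nickel and streptavidin beads and AlphaScreen reading.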
Tau ThT inhib: tau fibrillization inhibition (ThT binding); actives 2.1% (n = 270,000); P10636; AID 1460; recombinant tau K18 P301L, heparin-induced fibrillization, ThT fluorescence; Potency, µM (doses to about 57.4 µM), inactives show at the highest dose activity, negative = inhibition, most hits filed as inhibitors; further: potency means the concentration at half of the fitted maximal effect; on the % scale 0 is the no-effect control and ±100 the full control effect; nearly all actives have a fitted effect of over 55% in size
Target sequence (P10636 561-689 P618L limits assumed): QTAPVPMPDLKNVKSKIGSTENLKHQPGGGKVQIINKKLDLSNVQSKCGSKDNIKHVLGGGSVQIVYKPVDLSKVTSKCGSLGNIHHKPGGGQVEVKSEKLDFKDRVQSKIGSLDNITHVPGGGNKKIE
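ThT emission at 510 nm, taken 1 hr after adding 30 uM dye, quantifies aggregates formed when 20 uM heparin acts on human tau K18 P301L for 6 hr at 37 C.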
KDM4E inh: JMJD2E (human) inhibition | JMJD2E catalytic domain, FDH-coupled NADH fluorescence (FDH is formaldehyde dehydrogenase) | Potency, µM (titrated, usually from 57.1 µM), for inactives: at the top dose activity change, negative = inhibition, most hits filed as inhibitors | actives 1.6% (n = 230,000) | AID 2147; active means well fitted inhibition curve with a large enough effect, not every such curve was filed as active; inconclusive means small, poorly fitted or top-dose-only effect, or another doubt; inactive means no such curve, though single readings can be large or run the other way;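 further: potency means the concentration at half of the fitted maximal effect; 0% = wells with enzyme and -100% = buffer wells without enzyme; nearly all actives have a fitted effect of over 50% in size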
Target sequence (B2RXH2 1-337 limits assumed): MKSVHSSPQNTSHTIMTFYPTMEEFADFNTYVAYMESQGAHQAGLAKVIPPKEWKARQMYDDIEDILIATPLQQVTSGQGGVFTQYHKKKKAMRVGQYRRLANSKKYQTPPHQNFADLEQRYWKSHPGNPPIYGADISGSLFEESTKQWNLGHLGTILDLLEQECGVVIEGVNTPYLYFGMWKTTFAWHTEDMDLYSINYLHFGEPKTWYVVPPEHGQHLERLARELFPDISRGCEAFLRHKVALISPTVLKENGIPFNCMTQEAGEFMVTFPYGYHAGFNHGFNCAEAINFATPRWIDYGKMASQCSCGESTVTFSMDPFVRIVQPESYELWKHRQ
Tau fibril FP: blocks human tau fibril formation measured by polarization; K18 P301L tau heparin fibrillization, Alexa594 FP, 6 h; actives 0.39% (n = 280,000); P10636; Potency, µM (top dose mostly 57.7 µM), inactives show at the top dose activity, negative = inhibition, actives largely listed as inhibitors; further: potency means the concentration at half of the fitted maximal effect; on the % scale 0 is the no-effect control and ±100 the full control effect; nearly all actives have a fitted effect of over 55% in size
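K18 P301L tau (15 uM unlabeled/0.24 uM Alexa 594-labeled, final) + compound + heparin 20 uM final; 100 mM NaOAc pH 7; 6 hr 37 C; ThT 30 uM final added, 1 hr RT; FP ex 555/em 632 nm.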
Starred values were filed as active, the others as inactive; [ ] = another dose, or the depositor's remark. Unless noted, the call rests on the fitted dose curve; in most records, active means well fitted curve in the direction sought with a large enough effect; inconclusive means small, poorly fitted or top-dose-only effect, or another doubt; inactive means no such curve, though single readings can be large; an effect the other way counts as inactive or inconclusive.

Results for COc1cc(NS(C)(=O)=O)ccc1Cc1c2ccccc2nc2ccccc12 ?
Tau fluor cs: -18%; Lamin A splicing: inconclusive; Tau ThT inhib: inconclusive; KDM4E inh: inconclusive; Tau fibril FP: -3%

What do the screens show for `CCOc1ccc(C(=O)Nc2ccc3c(c2)OCCO3)cc1Br`?
Tau fluor cs: 16µM*[quencher]; Tau ThT inhib: inconclusive; Tau fibril FP: 3%

What do the screens show for `COc1ccc(/C=N/NC(=O)CSc2nnc(C)n2-c2ccccc2)c(OC)c1OC`?
Tau fluor cs: -5%; Lamin A splicing: 0%[0.0737 µM]; CBFb RUNX1 block: -2%; Tau ThT inhib: -11%; KDM4E inh: 4%; Tau fibril FP: 6%

Results for CCN(CC)c1ccc(/C=N/NC(=O)c2ccco2)c(O)c1 ?
Tau fluor cs: inconclusive; CBFb RUNX1 block: inconclusive; Tau ThT inhib: inconclusive; KDM4E inh: 14µM*; Tau fibril FP: 13%

What do the screens show for `CC(C)C(C)(C#N)NC(=O)CSc1nc2scc(-c3ccco3)c2c(=O)n1-c1ccccc1` (centres undefined)?
Tau fluor cs: -18%; Lamin A splicing: 21%; CBFb RUNX1 block: -22%; Tau ThT inhib: 10µM*; KDM4E inh: inconclusive; Tau fibril FP: 7.9µM*

What do the screens show for `Fc1ccc(Cn2c(-c3cccc(Br)c3)nc3ccccc32)cc1`?
Tau fluor cs: -8%; Lamin A splicing: inconclusive; Tau ThT inhib: -14%; Tau fibril FP: inconclusive

How did COC(=O)C(=Cc1ccccc1[N+](=O)[O-])C(=O)OC do in these assays?
Tau fluor cs: -27%; CBFb RUNX1 block: 8%; Tau ThT inhib: 25µM*; KDM4E inh: -4%; Tau fibril FP: inconclusive

How did CCOC(=O)C1(C)C=C(Nc2ccc(OC)cc2)C(=O)N1c1ccccc1 (centres undefined) do in these assays?
Tau fluor cs: inconclusive; Tau ThT inhib: inconclusive; Tau fibril FP: -6%

What do the screens show for `COc1ccccc1N1CCN(C(=O)CSc2nc(-c3ccc(C(C)C)cc3)no2)CC1`?
Tau fluor cs: -20%; Tau ThT inhib: inconclusive; Tau fibril FP: 12%

Results for CCOC(=O)C1=C(c2ccccc2)O/C(=C(/C#N)C(F)(F)F)S1 ?
Tau fluor cs: inconclusive; Lamin A splicing: inconclusive; CBFb RUNX1 block: 5%; Tau ThT inhib: 16µM*; KDM4E inh: -14%; Tau fibril FP: inconclusive

How did CN(C)c1cc2c(cc1NC(=O)c1ccc(F)cc1)n(C)c(=O)n2C do in these assays?
Tau fluor cs: -30%; Tau ThT inhib: inconclusive; Tau fibril FP: -6%

How did CCn1c(CNC(=O)C23CC4CC(CC(C4)C2)C3)nnc1SCC(=O)Nc1ccc(C)cc1 do in these assays?
Tau fluor cs: -15%; Tau ThT inhib: -9%; Tau fibril FP: 8%

What do the screens show for `O=C(Nc1ccc(F)cc1F)Nc1csc2ccccc12`?
Tau fluor cs: 11µM*[quencher]; CBFb RUNX1 block: 3%; Tau ThT inhib: inconclusive; KDM4E inh: -6%; Tau fibril FP: 6%

How did CCC(CO)Nc1ccc(-c2nn(C)c(=O)c3ccccc23)cc1[N+](=O)[O-] (centres undefined) do in these assays?
Tau fluor cs: -20%; CBFb RUNX1 block: 1%; Tau ThT inhib: 25µM*; KDM4E inh: 1%; Tau fibril FP: 10%

Results for Cc1ccc(S(=O)(=O)NC(C)(C)CSc2nnc(Nc3ccccc3)s2)cc1 ?
Tau fluor cs: 18µM*[quencher]; Lamin A splicing: inconclusive; CBFb RUNX1 block: -2%; Tau ThT inhib: -17%; KDM4E inh: -2%; Tau fibril FP: 4%

What do the screens show for `O=C(COc1cccc2cccnc12)N/N=C/c1ccccc1O`?
Tau fluor cs: -10%; CBFb RUNX1 block: 5%; Tau ThT inhib: inconclusive; KDM4E inh: 7.9µM*; Tau fibril FP: -7%

Results for COC(=O)C1=C(C(=O)OC)[C@@H]2N(C)c3ccc(OC)cc3[C@@]23C[C@@H](C(=O)OC)N(S(=O)(=O)c2ccc4c(c2)OCCN4C)C3=N1 ?
Tau fluor cs: 0%[11.6 µM]; Lamin A splicing: 10%[9.22 µM]; CBFb RUNX1 block: -2%[13.1 µM]; Tau ThT inhib: 9%[11.5 µM]; KDM4E inh: -9%[11.4 µM]; Tau fibril FP: 6%[11.6 µM]

How did NS(=O)(=O)c1ccc(N/C=C\C(=O)c2ccc(F)cc2)cc1 do in these assays?
Tau fluor cs: -4%; Lamin A splicing: -3%[46 µM]; CBFb RUNX1 block: 5%; Tau ThT inhib: -2%; KDM4E inh: inconclusive; Tau fibril FP: 3%

How did C[C@H]1Cc2c(-c3ccccc3)nc3c(c2CO1)CN(C(=O)C1CCCCC1)CC3 do in these assays?
Tau fluor cs: -1%[11.6 µM]; Lamin A splicing: inconclusive; CBFb RUNX1 block: 6%[13.1 µM]; Tau ThT inhib: 7%[11.5 µM]; KDM4E inh: 3%[11.4 µM]; Tau fibril FP: -4%[11.6 µM]

What do the screens show for `N.N.O=C(O)C1(C(=O)O)CCC1.[Pt]`?
Tau fluor cs: -25%; Lamin A splicing: inconclusive; CBFb RUNX1 block: inconclusive; Tau ThT inhib: 3.2µM*; KDM4E inh: 11µM*; Tau fibril FP: 2.8µM*

What do the screens show for `CCOc1ccccc1C(=O)NCC(c1cccs1)S(=O)(=O)c1ccc(F)c(C)c1` (centres undefined)?
Tau fluor cs: -1%; Lamin A splicing: 2%[46 µM]; Tau ThT inhib: -4%; Tau fibril FP: 1%

What do the screens show for `CN(C)c1ccc(NC(=O)C(=O)C2C(=O)Nc3ccccc32)cc1` (centres undefined)?
Tau fluor cs: -21%; CBFb RUNX1 block: 1%; Tau ThT inhib: 14µM*; KDM4E inh: -19%; Tau fibril FP: 6%

What do the screens show for `c1ncc(-c2ccc3c(c2)OCO3)c(NCCc2cnc[nH]2)n1`?
Tau fluor cs: -9%; Lamin A splicing: inconclusive; Tau ThT inhib: -11%; KDM4E inh: inconclusive; Tau fibril FP: 2%
